Among the data in paper PMC11102866, “Nucleosome-bound NR5A2 structure reveals pioneer factor mechanism by DNA minor groove anchor competition” are binding signal values, retold here.

In assay [1] the target is NR5A2 wild type;histone octamer (Homo sapiens;, UniProt O00482;C0HKE1;Q6ZWY9;P84244;P62806 1-541;2-130;2-126;2-136;2-103, |). Briefly: SeEN-seq (EMSA of nucleosome library followed by sequencing); 0.8 uM human NR5A2; 20 mM Tris-HCl pH 7.5, 120 mM NaCl, 1 mM MgCl2, 10 uM ZnCl2, 1 mM DTT, 100 ug/ml BSA, room temperature, 30 min; 0.1 uM nucleosome library; high values mean tight binding. A general note: A gel shift assay detects complexes by their altered migration in electrophoresis.

For assay [2], the target named is mouse Nr5a2 wild type;histone octamer (Mus musculus;, UniProt P45448;C0HKE1;Q6ZWY9;P84244;P62806 1-560;2-130;2-126;2-136;2-103, |). Kind of assay: SeEN-seq (EMSA of nucleosome library followed by sequencing); 1.2 uM mouse Nr5a2; 20 mM Tris-HCl pH 7.5, 120 mM NaCl, 1 mM MgCl2, 10 uM ZnCl2, 1 mM DTT, 100 ug/ml BSA, room temperature, 30 min; 0.1 uM nucleosome library; high values mean tight binding.

B1: 126 (nucleosome)
DNA 1: ATCCTGGAGAATCCCGGTGCCGAGGCCGCTCAATTGGTCGTAGACAGCTCTAGCACCGCTTAAACGCACGTACGCGCTGTCCCCCGCGTTTTAACCGCCAAGGGGATTACTCCCTAGTCTCCAGGCACTCAAGGCCAATATACATCCTGTGAT
DNA 2: ATCACAGGATGTATATTGGCCTTGAGTGCCTGGAGACTAGGGAGTAATCCCCTTGGCGGTTAAAACGCGGGGGACAGCGCGTACGTGCGTTTAAGCGGTGCTAGAGCTGTCTACGACCAATTGAGCGGCCTCGGCACCGGGATTCTCCAGGAT
modifications: reconstituted with mouse histones H2A, H2B, H3.3 and H4
As for B1, the binding signal in assay [1] was 4.66 log2 enrichment (bound/unbound, relative to Widom 601); in assay [2], 3.59 log2 enrichment (bound/unbound, relative to Widom 601).

B2: 113 (nucleosome)
DNA 1: ATCCTGGAGAATCCCGGTGCCGAGGCCGCTCAATTGGTCGTAGACAGCTCTAGCACCGCTTAAACGCACGTACGCGCTGTCCCCCGCGTTTTAACCGCCAAGGGGATTACTCCCTTCAAGGCCAGCACGTGTCAGATATATACATCCTGTGAT
DNA 2: ATCACAGGATGTATATATCTGACACGTGCTGGCCTTGAAGGGAGTAATCCCCTTGGCGGTTAAAACGCGGGGGACAGCGCGTACGTGCGTTTAAGCGGTGCTAGAGCTGTCTACGACCAATTGAGCGGCCTCGGCACCGGGATTCTCCAGGAT
modifications: reconstituted with mouse histones H2A, H2B, H3.3 and H4
B2: the binding signal in assay [1] was 0.896 log2 enrichment (bound/unbound, relative to Widom 601); in assay [2], 0.869 log2 enrichment (bound/unbound, relative to Widom 601).

B3: 114 (nucleosome)
DNA 1: ATCCTGGAGAATCCCGGTGCCGAGGCCGCTCAATTGGTCGTAGACAGCTCTAGCACCGCTTAAACGCACGTACGCGCTGTCCCCCGCGTTTTAACCGCCAAGGGGATTACTCCCTATCAAGGCCACACGTGTCAGATATATACATCCTGTGAT
DNA 2: ATCACAGGATGTATATATCTGACACGTGTGGCCTTGATAGGGAGTAATCCCCTTGGCGGTTAAAACGCGGGGGACAGCGCGTACGTGCGTTTAAGCGGTGCTAGAGCTGTCTACGACCAATTGAGCGGCCTCGGCACCGGGATTCTCCAGGAT
modifications: reconstituted with mouse histones H2A, H2B, H3.3 and H4
As for B3, the binding signal in assay [1] was 1.13 log2 enrichment (bound/unbound, relative to Widom 601); in assay [2], 1.08 log2 enrichment (bound/unbound, relative to Widom 601).

B4: 118 (nucleosome)
DNA 1: ATCCTGGAGAATCCCGGTGCCGAGGCCGCTCAATTGGTCGTAGACAGCTCTAGCACCGCTTAAACGCACGTACGCGCTGTCCCCCGCGTTTTAACCGCCAAGGGGATTACTCCCTAGTCTTCAAGGCCATGTCAGATATATACATCCTGTGAT
DNA 2: ATCACAGGATGTATATATCTGACATGGCCTTGAAGACTAGGGAGTAATCCCCTTGGCGGTTAAAACGCGGGGGACAGCGCGTACGTGCGTTTAAGCGGTGCTAGAGCTGTCTACGACCAATTGAGCGGCCTCGGCACCGGGATTCTCCAGGAT
modifications: reconstituted with mouse histones H2A, H2B, H3.3 and H4
Turning to B4, the binding signal in assay [1] was 1.08 log2 enrichment (bound/unbound, relative to Widom 601); in assay [2] it was 1.4 log2 enrichment (bound/unbound, relative to Widom 601).

B5: 116 (nucleosome)
DNA 1: ATCCTGGAGAATCCCGGTGCCGAGGCCGCTCAATTGGTCGTAGACAGCTCTAGCACCGCTTAAACGCACGTACGCGCTGTCCCCCGCGTTTTAACCGCCAAGGGGATTACTCCCTAGTTCAAGGCCACGTGTCAGATATATACATCCTGTGAT
DNA 2: ATCACAGGATGTATATATCTGACACGTGGCCTTGAACTAGGGAGTAATCCCCTTGGCGGTTAAAACGCGGGGGACAGCGCGTACGTGCGTTTAAGCGGTGCTAGAGCTGTCTACGACCAATTGAGCGGCCTCGGCACCGGGATTCTCCAGGAT
modifications: reconstituted with mouse histones H2A, H2B, H3.3 and H4
With B5, the binding signal is 1.39 log2 enrichment (bound/unbound, relative to Widom 601) in assay [1] and 2.15 log2 enrichment (bound/unbound, relative to Widom 601) in assay [2].

B6: 115 (nucleosome)
DNA 1: ATCCTGGAGAATCCCGGTGCCGAGGCCGCTCAATTGGTCGTAGACAGCTCTAGCACCGCTTAAACGCACGTACGCGCTGTCCCCCGCGTTTTAACCGCCAAGGGGATTACTCCCTAGTCAAGGCCAACGTGTCAGATATATACATCCTGTGAT
DNA 2: ATCACAGGATGTATATATCTGACACGTTGGCCTTGACTAGGGAGTAATCCCCTTGGCGGTTAAAACGCGGGGGACAGCGCGTACGTGCGTTTAAGCGGTGCTAGAGCTGTCTACGACCAATTGAGCGGCCTCGGCACCGGGATTCTCCAGGAT
modifications: reconstituted with mouse histones H2A, H2B, H3.3 and H4
As for B6, the binding signal is 0.998 log2 enrichment (bound/unbound, relative to Widom 601) in assay [1] and 1.02 log2 enrichment (bound/unbound, relative to Widom 601) in assay [2].

B7: 117 (nucleosome)
DNA 1: ATCCTGGAGAATCCCGGTGCCGAGGCCGCTCAATTGGTCGTAGACAGCTCTAGCACCGCTTAAACGCACGTACGCGCTGTCCCCCGCGTTTTAACCGCCAAGGGGATTACTCCCTAGTCTCAAGGCCAGTGTCAGATATATACATCCTGTGAT
DNA 2: ATCACAGGATGTATATATCTGACACTGGCCTTGAGACTAGGGAGTAATCCCCTTGGCGGTTAAAACGCGGGGGACAGCGCGTACGTGCGTTTAAGCGGTGCTAGAGCTGTCTACGACCAATTGAGCGGCCTCGGCACCGGGATTCTCCAGGAT
modifications: reconstituted with mouse histones H2A, H2B, H3.3 and H4
Take B7: the binding signal was 1.13 log2 enrichment (bound/unbound, relative to Widom 601) in assay [1] and 1.34 log2 enrichment (bound/unbound, relative to Widom 601) in assay [2].

B8: 120 (nucleosome)
DNA 1: ATCCTGGAGAATCCCGGTGCCGAGGCCGCTCAATTGGTCGTAGACAGCTCTAGCACCGCTTAAACGCACGTACGCGCTGTCCCCCGCGTTTTAACCGCCAAGGGGATTACTCCCTAGTCTCCTCAAGGCCATCAGATATATACATCCTGTGAT
DNA 2: ATCACAGGATGTATATATCTGATGGCCTTGAGGAGACTAGGGAGTAATCCCCTTGGCGGTTAAAACGCGGGGGACAGCGCGTACGTGCGTTTAAGCGGTGCTAGAGCTGTCTACGACCAATTGAGCGGCCTCGGCACCGGGATTCTCCAGGAT
modifications: reconstituted with mouse histones H2A, H2B, H3.3 and H4
With B8, the binding signal in assay [1] was 0.677 log2 enrichment (bound/unbound, relative to Widom 601); in assay [2], 0.768 log2 enrichment (bound/unbound, relative to Widom 601).

B9: 121 (nucleosome)
DNA 1: ATCCTGGAGAATCCCGGTGCCGAGGCCGCTCAATTGGTCGTAGACAGCTCTAGCACCGCTTAAACGCACGTACGCGCTGTCCCCCGCGTTTTAACCGCCAAGGGGATTACTCCCTAGTCTCCATCAAGGCCACAGATATATACATCCTGTGAT
DNA 2: ATCACAGGATGTATATATCTGTGGCCTTGATGGAGACTAGGGAGTAATCCCCTTGGCGGTTAAAACGCGGGGGACAGCGCGTACGTGCGTTTAAGCGGTGCTAGAGCTGTCTACGACCAATTGAGCGGCCTCGGCACCGGGATTCTCCAGGAT
modifications: reconstituted with mouse histones H2A, H2B, H3.3 and H4
Regarding B9, the binding signal in assay [1] was 0.664 log2 enrichment (bound/unbound, relative to Widom 601); in assay [2], 0.599 log2 enrichment (bound/unbound, relative to Widom 601).

B10: 119 (nucleosome)
DNA 1: ATCCTGGAGAATCCCGGTGCCGAGGCCGCTCAATTGGTCGTAGACAGCTCTAGCACCGCTTAAACGCACGTACGCGCTGTCCCCCGCGTTTTAACCGCCAAGGGGATTACTCCCTAGTCTCTCAAGGCCAGTCAGATATATACATCCTGTGAT
DNA 2: ATCACAGGATGTATATATCTGACTGGCCTTGAGAGACTAGGGAGTAATCCCCTTGGCGGTTAAAACGCGGGGGACAGCGCGTACGTGCGTTTAAGCGGTGCTAGAGCTGTCTACGACCAATTGAGCGGCCTCGGCACCGGGATTCTCCAGGAT
modifications: reconstituted with mouse histones H2A, H2B, H3.3 and H4
With B10, the binding signal was 0.607 log2 enrichment (bound/unbound, relative to Widom 601) in assay [1] and 0.776 log2 enrichment (bound/unbound, relative to Widom 601) in assay [2].

B11: 122 (nucleosome)
DNA 1: ATCCTGGAGAATCCCGGTGCCGAGGCCGCTCAATTGGTCGTAGACAGCTCTAGCACCGCTTAAACGCACGTACGCGCTGTCCCCCGCGTTTTAACCGCCAAGGGGATTACTCCCTAGTCTCCAGTCAAGGCCAAGATATATACATCCTGTGAT
DNA 2: ATCACAGGATGTATATATCTTGGCCTTGACTGGAGACTAGGGAGTAATCCCCTTGGCGGTTAAAACGCGGGGGACAGCGCGTACGTGCGTTTAAGCGGTGCTAGAGCTGTCTACGACCAATTGAGCGGCCTCGGCACCGGGATTCTCCAGGAT
modifications: reconstituted with mouse histones H2A, H2B, H3.3 and H4
On to B11, for which the binding signal in assay [1] is 0.909 log2 enrichment (bound/unbound, relative to Widom 601); in assay [2], 0.939 log2 enrichment (bound/unbound, relative to Widom 601).

B12: 124 (nucleosome)
DNA 1: ATCCTGGAGAATCCCGGTGCCGAGGCCGCTCAATTGGTCGTAGACAGCTCTAGCACCGCTTAAACGCACGTACGCGCTGTCCCCCGCGTTTTAACCGCCAAGGGGATTACTCCCTAGTCTCCAGGCTCAAGGCCAATATATACATCCTGTGAT
DNA 2: ATCACAGGATGTATATATTGGCCTTGAGCCTGGAGACTAGGGAGTAATCCCCTTGGCGGTTAAAACGCGGGGGACAGCGCGTACGTGCGTTTAAGCGGTGCTAGAGCTGTCTACGACCAATTGAGCGGCCTCGGCACCGGGATTCTCCAGGAT
modifications: reconstituted with mouse histones H2A, H2B, H3.3 and H4
B12: the binding signal in assay [1] was 3.87 log2 enrichment (bound/unbound, relative to Widom 601); in assay [2], 2.91 log2 enrichment (bound/unbound, relative to Widom 601).

B13: 123 (nucleosome)
DNA 1: ATCCTGGAGAATCCCGGTGCCGAGGCCGCTCAATTGGTCGTAGACAGCTCTAGCACCGCTTAAACGCACGTACGCGCTGTCCCCCGCGTTTTAACCGCCAAGGGGATTACTCCCTAGTCTCCAGGTCAAGGCCAGATATATACATCCTGTGAT
DNA 2: ATCACAGGATGTATATATCTGGCCTTGACCTGGAGACTAGGGAGTAATCCCCTTGGCGGTTAAAACGCGGGGGACAGCGCGTACGTGCGTTTAAGCGGTGCTAGAGCTGTCTACGACCAATTGAGCGGCCTCGGCACCGGGATTCTCCAGGAT
modifications: reconstituted with mouse histones H2A, H2B, H3.3 and H4
For B13, the binding signal was 1.01 log2 enrichment (bound/unbound, relative to Widom 601) in assay [1] and 1.41 log2 enrichment (bound/unbound, relative to Widom 601) in assay [2].

B14: 125 (nucleosome)
DNA 1: ATCCTGGAGAATCCCGGTGCCGAGGCCGCTCAATTGGTCGTAGACAGCTCTAGCACCGCTTAAACGCACGTACGCGCTGTCCCCCGCGTTTTAACCGCCAAGGGGATTACTCCCTAGTCTCCAGGCATCAAGGCCATATATACATCCTGTGAT
DNA 2: ATCACAGGATGTATATATGGCCTTGATGCCTGGAGACTAGGGAGTAATCCCCTTGGCGGTTAAAACGCGGGGGACAGCGCGTACGTGCGTTTAAGCGGTGCTAGAGCTGTCTACGACCAATTGAGCGGCCTCGGCACCGGGATTCTCCAGGAT
modifications: reconstituted with mouse histones H2A, H2B, H3.3 and H4
For B14, the binding signal in assay [1] is 4.55 log2 enrichment (bound/unbound, relative to Widom 601); in assay [2] it was 3.58 log2 enrichment (bound/unbound, relative to Widom 601).

B15: 14 (nucleosome)
DNA 1: ATCCTGGAGAATCCCGTCAAGGCCACCGCTCAATTGGTCGTAGACAGCTCTAGCACCGCTTAAACGCACGTACGCGCTGTCCCCCGCGTTTTAACCGCCAAGGGGATTACTCCCTAGTCTCCAGGCACGTGTCAGATATATACATCCTGTGAT
DNA 2: ATCACAGGATGTATATATCTGACACGTGCCTGGAGACTAGGGAGTAATCCCCTTGGCGGTTAAAACGCGGGGGACAGCGCGTACGTGCGTTTAAGCGGTGCTAGAGCTGTCTACGACCAATTGAGCGGTGGCCTTGACGGGATTCTCCAGGAT
modifications: reconstituted with mouse histones H2A, H2B, H3.3 and H4
For the molecule B15, the binding signal is 3.44 log2 enrichment (bound/unbound, relative to Widom 601) in assay [1] and 2.91 log2 enrichment (bound/unbound, relative to Widom 601) in assay [2].
